# In PubChem BioAssay (NCI):
# About 79,000 compounds went through this panel and 15% of them were active in at least one assay; those are over-represented in the sample as a whole. Values without a mark were called inactive. The source made the active and inactive calls. Cut-off read from the data, not from the text of the source: active = growth inhibition above about 70%; inactive = the rest.
# Legend:
# [1] = NCI Yeast Anticancer Drug Screen. Data for the sgs1 strain (AID 173);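 note: 0% = growth of vehicle-only control cultures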; settings: S. cerevisiae sgs1 mutant, stronger effect = higher value
# Outline: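 Strain with an altered DNA repair or cell cycle pathway exposed to compound. Growth then measured. Value = inhibition versus vehicle control.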
# [2] = NCI Yeast Anticancer Drug Screen. Data for the mlh1 rad18 strain (AID 175); settings: S. cerevisiae mlh1 rad18 strain growth inhibition, stronger effect = higher value
# Outline: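 A repair-deficient yeast strain is exposed to test compound, and growth is scored relative to vehicle-treated controls.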
# [3] = NCI Yeast Anticancer Drug Screen. Data for the rad18 strain (AID 177); settings: S. cerevisiae rad18 mutant growth inhibition, stronger effect = higher value
# Outline: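 DNA-repair-defective yeast; compound treatment; growth inhibition scored against vehicle.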
# [4] = NCI Yeast Anticancer Drug Screen. Data for the rad52 strain (AID 147);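 note: 0% = growth of vehicle-treated control cultures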; settings: S. cerevisiae rad52 mutant growth inhibition, stronger effect = higher value
# Outline: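 Growth of repair-deficient yeast cells was compared between compound-treated and vehicle-treated cultures to give percent inhibition.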
# [5] = NCI Yeast Anticancer Drug Screen. Data for the wt1 strain (AID 149);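 note: 0% = growth of vehicle-treated wt1 cultures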; settings: S. cerevisiae wt1 strain (SPY 50644) growth inhibition, stronger effect = higher value
# Outline: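 Yeast wt1 strain exposed to compounds; growth inhibition measured relative to vehicle-treated controls.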
# [6] = NCI Yeast Anticancer Drug Screen. Data for the rad50 strain (AID 155);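 note: 0% = growth of vehicle-only cultures of the same strain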; settings: S. cerevisiae rad50 strain growth inhibition, stronger effect = higher value
# Outline: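 Yeast carrying a defined DNA repair defect were exposed to test compounds, and growth was compared with vehicle-treated controls to give percent inhibition.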
# [7] = NCI Yeast Anticancer Drug Screen. Data for the mec2-1 strain (AID 157); settings: S. cerevisiae mec2-1 strain, stronger effect = higher value
# Outline: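 Compounds were applied to mec2-1 yeast cells. Their growth was then compared with that of vehicle-treated cultures to give growth inhibition.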
# [8] = NCI Yeast Anticancer Drug Screen. Data for the rad14 strain (AID 159);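 note: 0% = growth of vehicle-treated control cultures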; settings: S. cerevisiae rad14 strain growth inhibition, stronger effect = higher value
# Outline: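 Yeast cells carrying a defined DNA-repair defect were exposed to compounds, and growth inhibition was calculated relative to vehicle-treated control cultures.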
# [9] = NCI Yeast Anticancer Drug Screen. Data for the sgs1 mgt1 strain (AID 161);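 note: 0% = growth of cultures given vehicle only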; settings: S. cerevisiae sgs1 mgt1 strain, stronger effect = higher value
# Outline: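 This yeast growth screen uses a strain with defined DNA-repair lesions; compound-treated growth is compared with vehicle-treated growth.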
# [10] = NCI Yeast Anticancer Drug Screen. Data for the CLN2oe strain (AID 163);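 note: 0% = growth of vehicle-only control cultures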; settings: S. cerevisiae CLN2oe strain, stronger effect = higher value
# Outline: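 Cells of an engineered yeast line with disturbed cell-cycle regulation are treated with compound. Inhibition of growth is then calculated relative to the vehicle-treated reference.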
# [11] = NCI Yeast Anticancer Drug Screen. Data for the cln2 rad14 strain (AID 165);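 note: 0% = growth equal to vehicle treated cultures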; settings: S. cerevisiae cln2 rad14 strain, stronger effect = higher value
# Outline: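 Strain: cln2 rad14 yeast, altered in cell cycle control and DNA damage repair. Read-out: growth inhibition vs vehicle.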
# [12] = NCI Yeast Anticancer Drug Screen. Data for the bub3 strain (AID 167); settings: S. cerevisiae bub3 mutant strain, stronger effect = higher value
# Outline: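 Compounds were applied to a genetically altered yeast strain carrying a cell-cycle control defect. Growth inhibition was scored against vehicle-treated controls.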
# [13] = NCI Yeast Anticancer Drug Screen. Data for the wt2 strain (AID 169);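 note: 0% = growth of vehicle-treated yeast cultures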; settings: S. cerevisiae wt2 strain growth inhibition, stronger effect = higher value
# Outline: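 Growth of compound-treated yeast is measured and expressed as inhibition relative to vehicle-only controls.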
# [14] = NCI Yeast Anticancer Drug Screen. Data for the mlh1 strain (AID 171);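 note: 0% = growth of vehicle-treated control cultures of the same strain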; settings: S. cerevisiae mlh1 strain growth inhibition, stronger effect = higher value
# Outline: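 Test agents were incubated with yeast bearing a defined DNA damage repair or cell cycle control alteration; values are growth inhibition normalised to vehicle-treated cultures.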
# [15] = NCI Yeast Anticancer Drug Screen. Data for the rad50EPP+ strain (AID 151);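 note: 0% = growth of vehicle-treated control cultures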; settings: S. cerevisiae rad50 mutant strain, stronger effect = higher value
# Outline: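 Measured: growth inhibition of rad50EPP+ yeast. Reference: vehicle-treated controls. Screen uses strains with defined genetic alterations in DNA damage repair or cell cycle control.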
# [16] = at 5.0 µM (retest, dose inferred, filed as 0.5)
# [17] = at 50.0 µM (retest, dose inferred, filed as 5.0)
structure (smiles),measurement,setting,value
Cc1ccccc1NC(=O)Cc1csc(N/N=C2\NC(=O)/C(=C/c3cccc([N+](=O)[O-])c3)S2)n1,growth inhibition,[1]; at 33.0 µM,40%
same,growth inhibition,[1]; at 100.0 µM,70% (active)
same,growth inhibition,[2]; [16],13%
same,growth inhibition,[2]; [17],42%
same,growth inhibition,[2]; at 50.0 µM,60.5%
same,growth inhibition,[3]; at 1.2 µM,-2%
same,growth inhibition,[3]; at 3.7 µM,-3%
same,growth inhibition,[3]; at 11.0 µM,6%
same,growth inhibition,[3]; at 33.0 µM,32%
same,growth inhibition,[3]; at 100.0 µM,59%
CC(=O)Oc1ccc(N2C(=O)C3c4[nH]c5ccccc5c4C4CCC(C(C)(C)C)CC4C3C2=O)cc1 (stereo not drawn),growth inhibition,[4]; at 1.2 µM,7%
same,growth inhibition,[4]; at 3.7 µM,87% (active)
same,growth inhibition,[4]; at 11.0 µM,96% (active)
same,growth inhibition,[4]; at 33.0 µM,96% (active)
same,growth inhibition,[4]; at 100.0 µM,90% (active)
same,growth inhibition,[5]; at 1.2 µM,15%
same,growth inhibition,[5]; at 3.7 µM,64%
same,growth inhibition,[5]; at 11.0 µM,98% (active)
same,growth inhibition,[5]; at 33.0 µM,95% (active)
same,growth inhibition,[5]; at 100.0 µM,95% (active)
same,growth inhibition,[6]; at 1.2 µM,-14%
same,growth inhibition,[6]; at 3.7 µM,91% (active)
same,growth inhibition,[6]; [16],98% (active)
same,growth inhibition,[6]; at 11.0 µM,96% (active)
same,growth inhibition,[6]; at 33.0 µM,95% (active)
same,growth inhibition,[6]; [17],98% (active)
same,growth inhibition,[6]; at 50.0 µM,98.5% (active)
same,growth inhibition,[6]; at 100.0 µM,92% (active)
same,growth inhibition,[7]; at 1.2 µM,-4%
same,growth inhibition,[7]; at 3.7 µM,71% (active)
same,growth inhibition,[7]; [16],99% (active)
same,growth inhibition,[7]; at 11.0 µM,98% (active)
same,growth inhibition,[7]; at 33.0 µM,98% (active)
same,growth inhibition,[7]; [17],98% (active)
same,growth inhibition,[7]; at 50.0 µM,98.5% (active)
same,growth inhibition,[7]; at 100.0 µM,95% (active)
same,growth inhibition,[8]; at 1.2 µM,-15%
same,growth inhibition,[8]; at 3.7 µM,18%
same,growth inhibition,[8]; at 11.0 µM,97% (active)
same,growth inhibition,[8]; at 33.0 µM,97% (active)
same,growth inhibition,[8]; at 100.0 µM,95% (active)
same,growth inhibition,[9]; [16],98% (active)
same,growth inhibition,[9]; [17],98% (active)
same,growth inhibition,[9]; at 50.0 µM,98.5% (active)
same,growth inhibition,[10]; at 1.2 µM,16%
same,growth inhibition,[10]; at 3.7 µM,92% (active)
same,growth inhibition,[10]; at 11.0 µM,98% (active)
same,growth inhibition,[10]; at 33.0 µM,97% (active)
same,growth inhibition,[10]; at 100.0 µM,97% (active)
same,growth inhibition,[11]; [16],83% (active)
same,growth inhibition,[11]; [17],98% (active)
same,growth inhibition,[11]; at 50.0 µM,98.6% (active)
same,growth inhibition,[12]; at 1.2 µM,-28%
same,growth inhibition,[12]; at 3.7 µM,64%
same,growth inhibition,[12]; [16],98% (active)
same,growth inhibition,[12]; at 11.0 µM,97% (active)
same,growth inhibition,[12]; at 33.0 µM,96% (active)
same,growth inhibition,[12]; [17],98% (active)
same,growth inhibition,[12]; at 50.0 µM,98.5% (active)
same,growth inhibition,[12]; at 100.0 µM,94% (active)
same,growth inhibition,[13]; at 1.2 µM,-4%
same,growth inhibition,[13]; at 3.7 µM,25%
same,growth inhibition,[13]; at 11.0 µM,98% (active)
same,growth inhibition,[13]; at 33.0 µM,98% (active)
same,growth inhibition,[13]; at 100.0 µM,96% (active)
same,growth inhibition,[14]; at 1.2 µM,-15%
same,growth inhibition,[14]; at 3.7 µM,36%
same,growth inhibition,[14]; at 11.0 µM,98% (active)
same,growth inhibition,[14]; at 33.0 µM,97% (active)
same,growth inhibition,[14]; at 100.0 µM,94% (active)
same,growth inhibition,[1]; at 1.2 µM,-7%
same,growth inhibition,[1]; at 3.7 µM,52%
same,growth inhibition,[1]; at 11.0 µM,97% (active)
same,growth inhibition,[1]; at 33.0 µM,97% (active)
same,growth inhibition,[1]; at 100.0 µM,94% (active)
same,growth inhibition,[3]; at 1.2 µM,13%
same,growth inhibition,[3]; at 3.7 µM,82% (active)
same,growth inhibition,[3]; at 11.0 µM,96% (active)
same,growth inhibition,[3]; at 33.0 µM,95% (active)
same,growth inhibition,[3]; at 100.0 µM,93% (active)
CC(=O)CC(=O)/C=C/c1cccs1,growth inhibition,[4]; at 1.2 µM,-15%
same,growth inhibition,[4]; at 3.7 µM,-8%
same,growth inhibition,[4]; at 11.0 µM,6%
same,growth inhibition,[4]; at 33.0 µM,26%
same,growth inhibition,[4]; at 100.0 µM,86% (active)
same,growth inhibition,[15]; at 1.2 µM,7%
same,growth inhibition,[15]; at 3.7 µM,0%
same,growth inhibition,[15]; at 11.0 µM,33%
same,growth inhibition,[15]; at 33.0 µM,89% (active)
same,growth inhibition,[15]; at 100.0 µM,92% (active)
same,growth inhibition,[6]; at 1.2 µM,-3%
same,growth inhibition,[6]; at 3.7 µM,-5%
same,growth inhibition,[6]; [16],97% (active)
same,growth inhibition,[6]; at 11.0 µM,18%
same,growth inhibition,[6]; at 33.0 µM,76% (active)
same,growth inhibition,[6]; [17],100% (active)
same,growth inhibition,[6]; at 50.0 µM,68.7%
same,growth inhibition,[6]; at 100.0 µM,92% (active)
same,growth inhibition,[7]; at 1.2 µM,-36%
same,growth inhibition,[7]; at 3.7 µM,-38%
same,growth inhibition,[7]; [16],94% (active)
same,growth inhibition,[7]; at 11.0 µM,-21%
same,growth inhibition,[7]; at 33.0 µM,10%
same,growth inhibition,[7]; [17],99% (active)
same,growth inhibition,[7]; at 50.0 µM,50%
same,growth inhibition,[7]; at 100.0 µM,77% (active)
same,growth inhibition,[8]; at 1.2 µM,-12%
same,growth inhibition,[8]; at 3.7 µM,-9%
same,growth inhibition,[8]; at 11.0 µM,6%
same,growth inhibition,[8]; at 33.0 µM,8%
same,growth inhibition,[8]; at 100.0 µM,89% (active)
same,growth inhibition,[9]; [16],-16%
same,growth inhibition,[9]; [17],44%
same,growth inhibition,[9]; at 50.0 µM,51.2%
same,growth inhibition,[10]; at 1.2 µM,-27%
same,growth inhibition,[10]; at 3.7 µM,-30%
same,growth inhibition,[10]; at 11.0 µM,-24%
same,growth inhibition,[10]; at 33.0 µM,2%
same,growth inhibition,[10]; at 100.0 µM,38%
same,growth inhibition,[11]; [16],15%
same,growth inhibition,[11]; [17],72% (active)
same,growth inhibition,[11]; at 50.0 µM,32.1%
same,growth inhibition,[12]; at 1.2 µM,2%
same,growth inhibition,[12]; at 3.7 µM,-10%
same,growth inhibition,[12]; [16],-1%
same,growth inhibition,[12]; at 11.0 µM,-27%
same,growth inhibition,[12]; at 33.0 µM,21%
same,growth inhibition,[12]; [17],53%
same,growth inhibition,[12]; at 50.0 µM,19%
same,growth inhibition,[12]; at 100.0 µM,90% (active)
same,growth inhibition,[13]; at 1.2 µM,-17%
same,growth inhibition,[13]; at 3.7 µM,-17%
same,growth inhibition,[13]; at 11.0 µM,-9%
same,growth inhibition,[13]; at 33.0 µM,-10%
same,growth inhibition,[13]; at 100.0 µM,84% (active)
same,growth inhibition,[2]; [16],100% (active)
same,growth inhibition,[2]; [17],100% (active)
same,growth inhibition,[2]; at 50.0 µM,64.8%
same,growth inhibition,[3]; at 1.2 µM,-20%
same,growth inhibition,[3]; at 3.7 µM,-26%
same,growth inhibition,[3]; at 11.0 µM,12%
same,growth inhibition,[3]; at 33.0 µM,20%
same,growth inhibition,[3]; at 100.0 µM,88% (active)
